Test results published in PubChem BioAssay AID2685 (National Center for Advancing Translational Sciences (NCATS), 2010).
Among all 320,000 compounds or so, about 2,100 (0.66%) were called active. Roughly 53% stayed inconclusive and do not appear here. Calls follow the shape of the dose curve; as a rule, active = well fitted inhibition curve with a large enough effect in the signal ratio, with a control signal flat (not every such curve was filed as active); inconclusive = small, poorly fitted or top-dose-only effect, or effect the other way, or a change in a side signal; inactive = flat fitted curve, though single readings scatter; the % refers to the signal ratio. What follows is part of a selection rich in actives, with near analogues and random picks from the rest.
Potency is read from the fitted curve at half-maximal effect.

Assay: qHTS Assay for Lipid Storage Modulators in Drosophila S3 Cells;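 as to cell number change: cells counted by Cell Tracker Red CMTPX staining in the red channel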; as to lipid storage change, negative = inhibition: % is scaled to controls: 0 for no effect and ±100 for the full control effect
Conditions: BODIPY lipid droplet fluorescence, 18-24 h, cells fed with added oleic acid; cell number change: measured here: cell count max response; series mostly up to 46.1 µM; lipid storage change, negative = inhibition: at the top concentration
Method in brief: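 Laser-scanning cytometry quantifies lipid droplet accumulation (500–530 nm total intensity; droplet/cell object ratio) in oleic acid-fed (400 uM added) Drosophila S3 cells treated with a concentration series. 20 uM Triacsin C defined 100% inhibition.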
With `COc1ccccc1C(=O)N1CCN(Cc2nc(CC3CC3)no2)CC1` the “lipid storage change, negative = inhibition” value was -0.676% (inactive) and the cell number change was 10.8%. In the case of `COc1ccc(NS(=O)(=O)c2ccc(C)c(C(=O)O)c2)cc1`, the Potency is reported as 25.9 µM (active) and the cell number change is reported as -20.6%. For `CC(C)(C)c1ccc(-n2ncc3c2CCCC3NC(=O)CCCn2cncn2)cc1` (stereo unspecified), the “lipid storage change, negative = inhibition” value was 8.93% (inactive) and the cell number change was 14.9%. With `Clc1cccc(NCc2nnc(SCc3ccccc3)o2)c1` the “lipid storage change, negative = inhibition” value was 9.23% (inactive) and the cell number change was -10.7%. In the case of `COc1cccc(N2CCN(CC(=O)Nc3ccnn3C3CCCC3)CC2)c1`, the Potency is reported as 10.3 µM (active) and the cell number change is reported as -10.7%. In the case of `COc1cccc(/C=N/N(C)C2=NS(=O)(=O)c3ccccc32)c1O`, the “lipid storage change, negative = inhibition” value is reported as 1.01% (inactive) and the cell number change is reported as 12.6%. With `CCCCNC(=O)C1CCN(Cc2ccc(OCc3ccccc3)cc2)CC1` the “lipid storage change, negative = inhibition” value was -3.1% (inactive) and the cell number change was -13%. In the case of `CC1=[N+]([O-])C(C)(C)C(C)N(O)C1=O` (stereo unspecified), the “lipid storage change, negative = inhibition” value is reported as -12.1% (inactive) and the cell number change is reported as 1.53%. With `COc1ccc(C(=O)N2CCCC2)cc1S(=O)(=O)N1CCOCC1` the Potency was 7.31 µM (active) and the cell number change was 9.79%. In the case of `CSC1=NC2(CCCCC2)C2=C(CCCC2)N1`, the Potency is reported as 5.8 µM (active) and the cell number change is reported as -4.54%. With `CCCS(=O)(=O)Nc1cccc(-c2ccc3nnc(C)n3n2)c1` the “lipid storage change, negative = inhibition” value was 5.14% (inactive) and the cell number change was 7.15%. For `COC(=O)C1=C(NC(=O)C2CCCCC2)CCS1`, the “outcome” value was “inactive” and the cell number change was -10%. For `CCOC(=O)CSc1ccc(S(=O)(=O)N(CC)CC)cc1[N+](=O)[O-]`, the “lipid storage change, negative = inhibition” value was 5.13% (inactive) and the cell number change was 15.5%. In the case of `CC(C)c1onc(C(=O)N2CCCCC2)c1[N+](=O)[O-]`, the Potency is reported as 0.82 µM (active) and the cell number change is reported as -22.7%. For `COC(=O)c1c(C)[nH]c(C(=O)/C=C/c2ccc(C)cc2)c1C`, the “lipid storage change, negative = inhibition” value was -0.587% (inactive) and the cell number change was 11.4%. With `COCC(=O)Nc1ccc(Br)c(C)c1` the cell number change was 9.41% and the lipid storage change, negative = inhibition was 14.1% [at 9.22 µM] (inactive). For `O=C(CN1CCN(c2ccc(O)cc2)CC1)Nc1cc(S(=O)(=O)N2CCCC2)ccc1Cl`, the “lipid storage change, negative = inhibition” value was 4.5% (inactive) and the cell number change was -1.92%. With `Cc1cc(=O)oc(C)c1C(=O)NCCCN1CCN(c2ccc(F)cc2)CC1` the “outcome” value was “inactive” and the cell number change was 2.43%. With `Nc1[nH][nH]c(=O)c1N=Nc1cccc(Cl)c1` the “lipid storage change, negative = inhibition” value was 26.5% (inactive) and the cell number change was 1.25%. In the case of `O=C(COC(=O)CNS(=O)(=O)c1cccc(Br)c1)NC(=O)Nc1ccc2c(c1)OCCO2`, the “lipid storage change, negative = inhibition” value is reported as 8.82% (inactive). For `COc1cccc(CC(NC(C)=O)C(=O)NC2CCN(C(=O)Nc3ccc(C)cc3)CC2)c1` (stereo unspecified), the “outcome” value was “inactive” and the cell number change was -3.63%. For `CCS(=O)(=O)c1ccc2oc(Nc3ccc(C(C)C)cc3)nc2c1`, the “lipid storage change, negative = inhibition” value was -3.92% (inactive) and the cell number change was 2.93%. For `COc1ccc(-n2ncc(C(C)NS(=O)(=O)c3ccc(C(C)=O)cc3)c2C)cc1` (stereo unspecified), the “lipid storage change, negative = inhibition” value was -20.7% (inactive) and the cell number change was -7.79%. In the case of `O=C(NC(Cc1ccccc1)C(=O)O)/C(=C/c1ccccc1)NC(=O)c1ccccc1` (stereo unspecified), the “lipid storage change, negative = inhibition” value is reported as -12.2% (inactive) and the cell number change is reported as -7.82%. For `C=C(C)CSc1nnc([C@@H]2CCCN2)o1`, the “lipid storage change, negative = inhibition” value was 6.25% (inactive) and the cell number change was 9.92%. In the case of `COc1ccc(Cc2nc3ccc(C(=O)NCc4cc(C)no4)cc3o2)cc1OC`, the “lipid storage change, negative = inhibition” value is reported as -19.9% (inactive) and the cell number change is reported as -13.7%. With `CC(=C/c1ccccc1)/C=N/NC(=O)c1ccccn1` the “outcome” value was “inactive” and the cell number change was 10.8%. In the case of `COc1ccc(C(C)=O)cc1COC(=O)c1cc(=O)c2ccccc2o1`, the Potency is reported as 18.4 µM (active) and the cell number change is reported as 5.13%. In the case of `O=C(CCCN1C(=O)/C(=C/c2ccccc2Cl)SC1=S)NCCCN1CCOCC1`, the “lipid storage change, negative = inhibition” value is reported as -10.8% (inactive) and the cell number change is reported as 16.8%. For `CC1(C)CC2CC(C)(CN2C(=O)COC(=O)c2ccc(Cl)c(N)c2)C1` (stereo unspecified), the “lipid storage change, negative = inhibition” value was -0.783% (inactive) and the cell number change was 7.11%. In the case of `Cc1ccc(CS(=O)(=O)c2ncc(Cl)c(C(=O)Nc3nnc(C(C)C)s3)n2)cc1`, the “lipid storage change, negative = inhibition” value is reported as -92.2% (inactive) and the cell number change is reported as -27.5%. In the case of `O=C(c1c(F)cccc1F)N(C1CCCCC1)C1CCCCC1`, the “outcome” value is reported as “inactive” and the cell number change is reported as -23%. With `CCCCC[C@H]1CN(C2CCCCC2)C(=O)[C@@H]1CC(=O)NCc1ccccc1` the Potency was 16.4 µM (active) and the cell number change was -8.08%. For `Cc1nc(C)c(-c2csc(Nc3cccc(O)c3)n2)s1`, the “outcome” value was “inactive” and the cell number change was -15.3%. For `Cc1ccc(S(=O)(=O)Nc2cccc(-c3ccc4nnc(C)n4n3)c2)s1`, the “lipid storage change, negative = inhibition” value was -1.01% (inactive) and the cell number change was 7.02%. For `COc1cc(S(=O)(=O)NCc2ccccc2)ccc1F`, the “lipid storage change, negative = inhibition” value was -1.58% (inactive) and the cell number change was 6.61%. With `Cc1ccc(OCc2nc(C#N)c(N3CCCCC3)o2)cc1` the “outcome” value was “inactive” and the cell number change was 15.9%. In the case of `O=C(C1=C(O)C(=O)N(CC2CCCO2)C1c1cccc(Cl)c1)c1ccco1` (stereo unspecified), the Potency is reported as 0.82 µM (active) and the cell number change is reported as -5.86%. For `COC(=O)C1=C(C)N(C)C(=O)NC1c1ccc(C)cc1` (stereo unspecified), the “lipid storage change, negative = inhibition” value was 3.69% (inactive) and the cell number change was -10.6%. For `COc1cc(/C=C2\SC(=S)N(CC(=O)Nc3ccc(O)cc3)C2=O)cc(OC)c1OC`, the “lipid storage change, negative = inhibition” value was 12.1% (inactive) and the cell number change was 19.7%. For `CCn1c(CNC(=O)COc2c(C)cccc2C)nnc1SCC(=O)Nc1nccs1`, the “outcome” value was “inactive” and the cell number change was -11%. With `CCOc1ccc(C(=O)NCC(=O)OCc2ccc(F)cc2Cl)cc1` the “lipid storage change, negative = inhibition” value was 8.58% (inactive) and the cell number change was 13.4%. In the case of `COc1ccc(CNC(=O)C2(c3ccc(Cl)cc3)CC2)cc1`, the “lipid storage change, negative = inhibition” value is reported as 19.7% (inactive) and the cell number change is reported as 15.2%. With `COCCNC(=O)CSc1nnc(NC(=O)C2CC(=O)N(c3ccccc3OC)C2)s1` (stereo unspecified) the “lipid storage change, negative = inhibition” value was 10.5% (inactive) and the cell number change was 3.03%. With `C=CCOc1c(CNC2CCCC2)cc(Cl)cc1OC` the “lipid storage change, negative = inhibition” value was 5.16% (inactive) and the cell number change was 36.7%. With `CCN(CC)S(=O)(=O)c1cc(C(=O)Nc2cc(C)on2)c(Cl)cc1Cl` the “lipid storage change, negative = inhibition” value was -12% (inactive) and the cell number change was -16.4%. With `N=C(N)Sc1nc(N2CCCCC2)nc(N2CCCCC2)n1` the “lipid storage change, negative = inhibition” value was -23.5% (inactive) and the cell number change was 2.17%. With `Cc1onc(-c2ccccc2)c1CNS(=O)(=O)c1cccc(Br)c1` the “lipid storage change, negative = inhibition” value was 8.41% (inactive) and the cell number change was 12%. In the case of `COc1ccc(COC(=O)c2cccc(S(=O)(=O)N3CCCC3)c2)cc1F`, the cell number change is reported as -0.63% and the outcome is reported as “inactive [at 0.369 µM]”. For `CCN(CC)CC(=O)N1CCCC(N2CCN(c3cccc(C(F)(F)F)c3)CC2)C1` (stereo unspecified), the “lipid storage change, negative = inhibition” value was 12.5% (inactive) and the cell number change was 21%. With `Cc1cc(C)cc(NC(=O)COc2coc(CN3CCc4ccccc4C3)cc2=O)c1` the “lipid storage change, negative = inhibition” value was -14.9% (inactive) and the cell number change was -22.1%. In the case of `CCSc1nnc([C@@H]2CCCN2C(=O)OC(C)(C)C)o1`, the Potency is reported as 23.1 µM (active) and the cell number change is reported as 6.53%. In the case of `CCOc1ccc(CCNC(=O)c2cc(C)on2)cc1OCC`, the “lipid storage change, negative = inhibition” value is reported as 14.1% (inactive) and the cell number change is reported as 4.47%. For `O=C(NCC1COc2ccccc2O1)c1cccc(S(=O)(=O)N2CCOCC2)c1` (stereo unspecified), the “lipid storage change, negative = inhibition” value was -2.13% (inactive) and the cell number change was -18%. In the case of `O=c1cc2c(n[nH]1)CCCC2`, the Potency is reported as 0.58 µM (active) and the cell number change is reported as -2.03%. In the case of `O=C(NC1CCCc2ccccc21)c1ccccc1` (stereo unspecified), the “lipid storage change, negative = inhibition” value is reported as 21.6% (inactive) and the cell number change is reported as 96.9%. In the case of `Cc1cc(-n2cnnn2)cc(C)c1S(=O)(=O)N(C)c1ccccc1`, the Potency is reported as 10.3 µM (active) and the cell number change is reported as 1.61%. In the case of `C1CCCCCC(NCCN2CCNCC2)CCCCC1`, the “lipid storage change, negative = inhibition” value is reported as 2.81% (inactive) and the cell number change is reported as 2.58%. In the case of `Nc1nc(SCc2nnc(SCC(=O)O)n2-c2ccccc2)nc2sc3c(c12)CCCC3`, the Potency is reported as 23.1 µM (active) and the cell number change is reported as 3.22%. With `COCCNC(=O)CCCn1c(=O)c2cc(OC)c(OC)cc2n(CC(=O)c2ccc(Cl)cc2)c1=O` the “lipid storage change, negative = inhibition” value was -0.141% (inactive) and the cell number change was -4.78%. For `Cc1onc(-c2c(F)cccc2Cl)c1C(=O)ONC(=O)c1ccccc1`, the “lipid storage change, negative = inhibition” value was -0.558% (inactive) and the cell number change was 10.6%.
